# Source: PubChem BioAssay AID492998 (Southern Research Specialized Biocontainment Screening …, 2010)
# In all, about 2,300 compounds went through this assay and about 550 (24%) were called active. The list is a sample of the results. Potency and affinity values are given separately. Values without a mark were called inactive. No rule for the calls is given here.
# Test: Vero E6 cell cytotoxicity, dose response, cytotoxicity control for non-replicating M. tuberculosis project, secondary assay (AID 492998);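 also: 100% = vehicle-treated cells and 0% = background wells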
# Conditions: series mostly up to 20 µM; viability: at the top concentration
row,Compound,viability
1,CC(C(=O)OCC(=O)c1ccccc1)N1C(=O)C2C3CCC(C3)C2C1=O (configuration not stated),98.4%
2,COc1cccc(C(=O)OCC(=O)c2ccc(Br)s2)c1OC,108%
3,COc1ccccc1C1=Nn2c(nnc2C2CCCCC2)SC1,97.1%
4,c1nc2n(n1)C1=C(CCCC1)C1(CCCCC1)N2,104%
5,O=C(Nc1ccc(Cl)cc1Cl)c1cccc(N2C(=O)C=CC2=O)c1,105%
6,O=c1c2cc(Cl)ccc2oc2nc3n(c(=O)c12)CCCS3,94.8%
7,CCCc1nnc(NC(=O)c2cc3ccccc3oc2=O)s1,102%
8,COCc1[nH]nc2c1C(c1sccc1C)C(C#N)=C(N)O2 (configuration not stated),90.7%
9,O=C(CCC1CCCCC1)NCc1cccs1,107%
10,CCc1ccc(OCC(=O)c2c(O)c3ccccc3oc2=O)cc1,110%
11,Oc1cc(NCc2cccnc2)ccc1-c1nc2ccccc2o1,70.9%
12,C/C(O)=C\c1nc2ccccc2oc1=O,83.7%
13,COc1cc(/C=N/Nc2cccc3cccnc23)cc(OC)c1O,88.8%
14,COc1ccc(/C=C/c2nc3ccccc3c(=O)o2)cc1,93.3%
15,CC(=O)c1ccc(-c2nnc(CCC(=O)N(C)Cc3cccc4cnccc34)o2)s1,103%
16,c1coc(CNc2nc(N3CCCCC3)nc3ccccc23)c1,82.4%
17,O=[N+]([O-])c1ccc(CSc2nnc(-c3cccnc3)o2)cc1,96.4%
18,CC1CCN(C(=O)COC(=O)CCc2c[nH]c3ccccc23)CC1,87.8%
19,Cc1ccc(N=N/C(=C\O)C(=O)c2ccncc2)cc1,101%
20,CCOC(=O)Nc1cccc(OCC(=O)Nc2ccc(OC)cc2OC)c1,92.2%
21,O=C(Nc1ncc([N+](=O)[O-])s1)c1ccc2c(c1)OCO2,72.5%
22,Cc1ccc(NC(=O)COC(=O)C2=COCCO2)c([N+](=O)[O-])c1,97.8%
23,O=C(Nc1nccs1)c1ccc2ccccc2c1,90.7%
24,O=C(COC(=O)c1cc(Br)ccc1O)Nc1ccc2c(c1)OCO2,105%
25,COc1ccc2nc(/N=C(\N)NC(=O)C(C)(C)C)nc(C)c2c1,84.7%
26,COc1ccc(Nc2ccccc2N)cc1,70.4%

row,Compound,viability
1,Cc1cccc(NC(=O)c2cc3ccccc3oc2=O)c1,75.2%
2,CCc1ccc(N2C(=O)NC(=O)/C(=C\C=C\c3ccco3)C2=O)cc1,95%
3,O=C(COc1ccc2ccccc2c1)NNC(=O)c1cccs1,106%
4,CCc1c(C)c2ccc(OCC(=O)OC)cc2oc1=O,99.3%
5,O=C(O/N=C/c1ccc2c(c1)OCO2)c1ccc([N+](=O)[O-])cc1,95%
6,CCC(=O)Nc1ccc(C(=O)NNC(=O)c2cc([N+](=O)[O-])cc([N+](=O)[O-])c2)cc1,91.2%
7,c1ccc(OCc2nnc3sc(-c4cccs4)nn23)cc1,91%
8,CCOC(=O)c1cc([N+](=O)[O-])c([N+](=O)[O-])cc1NC(C)=O,88%
9,COc1cc2c(cc1OC)CN(C(=O)c1ccc([N+](=O)[O-])o1)CC2,72%
10,O=C(c1ccc([N+](=O)[O-])o1)N1CCN(c2nc3ccc(F)cc3s2)CC1,99.2%
11,CC1(CCc2ccc3c(c2)OCO3)NC(=O)c2ccccc2N1 (configuration not stated),99.9%
12,COc1ccccc1-c1nnc(-c2ccc(C)cc2)o1,92.6%
13,COc1ccccc1-c1cc(SC)c(C#N)c(=O)o1,84.8%
14,CCc1ccc(NC(=O)CCc2ccc(C)o2)cc1,101%
15,O=S(=O)(NCc1cccnc1)c1ccc(Cl)c(Cl)c1Cl,92.2%
16,CC1CCCN(CCCOc2ccc([N+](=O)[O-])cc2)C1 (configuration not stated),104%
17,Cc1ccccc1OCCNc1cc(N2CC(C)NC(C)C2)ccc1[N+](=O)[O-] (configuration not stated),83.2%
18,S=c1[nH]c2ccccc2o1,97.2%
19,CCOc1ccc(OC(=O)c2ccc3c(=O)n4c(nc3c2)CCC4)cc1,100%
20,O=Cc1c(NCc2ccco2)nc2ccccn2c1=O,97.9%
21,CC(C)Oc1ccc(CNC(=O)Oc2ccccc2)cc1,90.1%
22,CCCOc1ccc(N2CC(C(=O)Nc3ccccc3F)CC2=O)cc1 (configuration not stated),101%
23,CCOC(=O)Cn1c2ccc(F)cc2c2nc(C)sc21,108%
24,Cc1cccc(NC(=O)c2cc3ccccc3o2)c1,96.6%
25,CC(C)(C)NC(=O)C(=O)NNC(=O)c1ccc(C(C)(C)C)cc1,83.8%
26,CCOC(=O)c1nc2sc3c(c2c(=O)[nH]1)CCC(C)C3 (configuration not stated),100%

row,Compound,viability
1,O=C(CCN1C(=O)S/C(=C\c2ccc(F)cc2)C1=O)Nc1ccc(C(=O)O)c(O)c1,91.7%
2,COc1ccc(OCC(=O)Nc2ccc(N3CCN(C(=O)c4ccco4)CC3)cc2)cc1,112%
3,CC(=O)c1cccc(NC(=O)C2COc3ccccc3O2)c1 (configuration not stated),101%
4,Cc1ccc(CNCc2cc(Cl)ccc2O)cc1,90%
5,O=C(CCCOc1ccccc1)OCn1nnc2ccccc2c1=O,101%
6,O=C(NCc1ccccc1)c1cc2ccccc2oc1=O,104%
7,CCC/C(=N\NC(=O)c1ccco1)c1ccc(Cl)s1,82.4%
8,O=C(Nc1nccs1)c1ccc(Br)cc1,96.5%
9,C/C(=C\C(=O)c1ccc(Br)cc1)NNC(=O)c1ccccc1,77.2%
10,COc1cc(C=O)ccc1OCCCCOc1ccccc1[N+](=O)[O-],98.1%
11,CCOC(=O)c1cc(-c2c(Cl)cccc2Cl)no1,109%
12,c1ccc(Cn2c(SCCN3CCOCC3)nnc2-c2cccnc2)cc1,92.9%
13,O=C(O)c1ccc(CN2C(=O)CSC2=S)cc1,92.6%
14,COc1ccc(CN=C2NN=C(c3ccc(Cl)cc3)CS2)cc1,86.2%
15,O=C(O)CCCCCN1C(=O)CSC1=S,94.7%
16,O=C1NC(Cc2c[nH]c3ccccc23)C(=O)N1CCOc1ccccc1 (configuration not stated),91.7%
17,CCOc1ccc(/C=N/OCC(=O)Nc2ccc3c(c2)OCO3)cc1,113%
18,COc1cccc(OCC(=O)NNC(=O)c2cccs2)c1,90.7%
19,CCC(=O)N/N=C/c1ccc(-c2ccc(Cl)cc2)o1,75.8%
20,Cc1ccc(CO/N=C/c2c(O)cc(C)oc2=O)cc1,105%
21,Cc1ccc(NC(=O)C2COc3ccccc3O2)nc1 (configuration not stated),107%
22,O=C1NC(=S)S/C1=C\c1ccc(SCc2ccco2)o1,74.8%
23,O=C(C/C=N\OCc1ccc([N+](=O)[O-])cc1)Nc1ccccc1,104%
24,C/C(=N\Nc1nc2ccccc2[nH]1)c1ccc(N2CCOCC2)cc1,80.6%
25,CCCc1cc(=O)n2[nH]c(C)c(-c3ccccc3)c2n1,103%
